Experimental data as given in PubChem BioAssay AID1457 (National Center for Advancing Translational Sciences (NCATS), 2008).
Hit rate of the full screen: of about 210,000 compounds, about 730 (0.35%) were called active. About 1% were inconclusive and are not listed. The full list was thinned out, with actives kept by preference. A number with no mark means an inactive call. The call rests on the fitted dose curve; in most records, active means well fitted inhibition curve with a large enough effect; inconclusive means small, poorly fitted or top-dose-only effect; inactive means no such curve, though single readings can be large or run the other way.

Experiment: qHTS Assay for Identifying the Cell-Membrane Permeable IMPase Inhibitors: Potentiation with Lithium;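 further: IP1 builds up when IMPase is blocked and the TR-FRET signal falls; nearly all actives have a fitted effect of over 50% in size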;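 on activity, negative = IMPase inhibition: plate controls were basal vehicle for no effect and high inhibitor control for full effect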
Conditions: CHO-M1 cells, IP1 TR-FRET (IP-One), carbachol + lithium; series mostly up to 59.4 µM; activity, negative = IMPase inhibition: at the top concentration
From the text: NIH Chemical Genomics Center [NCGC]
NIH Molecular Libraries Probe Production centers Network [MLPCN]
Assay Submitter (PI): Wei Zheng
Lithium has been widely used for the treatment of bipolar disorder. But lithium has a narrow therapeutic index and it can cause side effects such as thirst, weight gain, tremor, polyuria and memory problems. Although the mechanism for lithium action in treatment of bipolar disorder is still not fully understood, inhibition of inositol monophosphatase (IMPase) and the subsequent depletion of the inositol pool in living cells have been implicated as the primary therapeutic benefit of lithium therapy. Therefore, a selective IMPase inhibitor with reduced side effects might be a good drug candidate to replace lithium for the treatment of bipolar disorder. Several IMPase inhibitors have been discovered previously. However, they are not suitable for therapeutic use because of their poor cell membrane penetrability or oral bioavailability; the development of new cell-permeable IMPase inhibitors is needed.
IMPase catalyzes the hydrolysis of inositol-1-phosphate (IP1) to release free inositol. Binding of an agonist to a Gq coupled GPCR results in the activation of PLC, which hydrolyzes the PIP2 to form inositol-1,4,5-trisphosphate (IP3) and diacyl glycerol (DAG). While DAG activates protein kinase C (PKC), IP3 triggers the elevation of intracellular free Ca2+. The IP3 is very rapidly inactivated by hydrolysis to IP2, IP1 and then inositol by a series of enzymes including IMPase. Free inositols are used for synthesis of PI and thus start another inositol cycle.
To identify new cell-permeable IMPase inhibitors, we developed a cell-based IMPase assay in which the cytosolic IP1 is measured by a time-resolved fluorescence resonance energy transfer (TR-FRET) assay. In this assay, an IP1 specific antibody is used to detect the labeled IP1 tracer. When the cell lysate contains the elevated IP1 due to the inhibition of IMPase, the TR-FRET between the labeled antibody and IP1 tracer is disrupted resulting in a reduction in the total signal. Since the TR-FRET is used, this cell-based assay is a homogenous assay without cell wash and medium change that is suitable for assay miniaturization and HTS. In this particular assay, a small amount of lithium is added to potentiate the response of weak activators.
NCGC Assay Protocol Summary:
A Chinese hamster ovary (CHO) cell line stably expressing the M1 receptor (CHO-M1) was obtained from ATCC and maintained in F-12 Kaighn's media (Invitrogen, Carlsbad, CA) supplemented with 10 % FBS, 100 units/ml penicillin, 100 ug/ml streptomycin and 250 ug/ml geneticin at 37C, 5% CO2 in a humidified atmosphere. Before the assay, aliquots of cells were frozen and stored at -135C. The assay was performed in 1536-well format. Data are reported for both the ratio of the two emission wavelengths, and also for the component 'donor' channel, Em2=620. […] AC50 values were determined from concentration-response data modeled with the standard Hill equation.
(1) Frozen CHO-M1 cells were thaw, washed once with fresh media and resuspended in F12K media containing 10% FBS, 100 units/ml penicillin and 100 ug/ml streptomycin. Cells were plated at 4ul/well (2000 cells) in white, tissue culture treated 1536-well plates, and then cultured at 37C, 5 % CO2 for 16 to 30 hours.
(2) Add 23 nl/well of compound in DMSO solution. The final titration for each compound was between 0.6 nM and 46 uM.
(4) Incubation at 37C, 5 % CO2 for 30 min.
(5) Add 1 ul/well of d2-conjugated IP1 (d2-IP1) and 1 ul/well of Eu+ cryptate conjugated anti-IP1 antibody (Eu+-Ab) prepared in the cell lysis buffer, both from the IP-One kit (Cisbio, MA).
(6) Incubate at room temperature for 10 minutes.
(7) Detect the assay plate (Ex = 320, Em1 =665 and Em2 620) in a ViewLux plate reader.
Potency means the concentration at half of the fitted maximal effect.

| Structure (SMILES) | Potency | activity, negative = IMPase inhibition |
| --- | --- | --- |
| COc1ccc2c(c1)O[C@@H](c1ccc3c(c1)OCO3)[C@H](OC(=O)NCCc1ccc(OC)c(OC)c1)C2=O |  | -14.2% |
| COC(=O)c1c(-c2cccs2)csc1NC(=O)CSc1ncnc2sc(C)c(C)c12 | 28.2 µM (active) |  |
| Cc1ccc(S(=O)(=O)N2CC(=O)Nc3ccccc32)cc1C |  | -2.99% [at 38.3 µM] |
| Cc1sc2ncnc(Sc3nc4ccccc4s3)c2c1C | 14.1 µM (active) |  |
| O=C1C(=O)N(CCN2CCOCC2)C(c2ccccn2)/C1=C(/O)c1ccc(Cl)cc1 (configuration not stated) |  | 7.49% |
| C=C(C)C(=O)c1ccc(F)cc1 |  | 17.7% |
| Cc1cccc([C@H]2[C@@H]3C=CC[C@@H](C)[C@@H]3C(=O)N2Cc2ccccc2)c1 |  | 6.4% |
| CCOC(=O)Cn1c(N)c(C(=O)OC)sc1=S |  | -4.7% [at 38.3 µM] |
| C/C(Nc1ccc2oc(=O)ccc2c1)=C1/C(=O)CC2[C@@H]1C2(C)C (some centres not stated) |  | 19% |
| CCOC(=O)c1c(C)nc(-c2ccccc2)nc1NC(=O)C(C)C |  | 2.09% [at 38.3 µM] |
| COc1ccc(-c2c(C)cc3oc(=O)cc(-c4ccccc4)c3c2C)cc1C=O |  | 2.81% |
| CC(=O)c1sc(NC(=O)c2cccc3ccccc23)nc1C |  | -12.6% [at 38.3 µM] |
| CCOC(=O)c1ccc(Nc2cc(C)nc3nc(C)nn23)cc1 |  | 2.54% |
| CN(C)[C@@H]1C(=O)C(C(N)=O)=C(O)[C@@]2(O)C(=O)C3=C(O)c4c(O)ccc(Cl)c4[C@@H](O)[C@H]3C[C@@H]12 | 3.98 µM (active) |  |
| CCCCCCCC[C@@H](O)/C=C/C=C/C=C\[C@@H](O)CCCC(=O)O |  | 6.73% |
| O=C(c1ccco1)N1CCC2(CC1)CN(c1ncccn1)C2 |  | -29.1% |
| CC(N)(C(=O)O)c1ccc(-c2nn[nH]n2)cc1 (configuration not stated) |  | -8.09% |
| C[N+](C)(CCCCCC[N+](C)(C)CCCN1C(=O)c2cccc3cccc(c23)C1=O)CCCN1C(=O)c2cccc3cccc(c23)C1=O | 10 µM (active) |  |
| COc1cc(C2/C(=C(\O)c3ccc4c(c3)CC(C)O4)C(=O)C(=O)N2Cc2ccco2)ccc1O (configuration not stated) |  | -13.8% |
| CC(=O)c1sc(N/N=C\c2ccc(C)cc2)nc1C |  | 5.69% |
| C=CCN(CC=C)S(=O)(=O)c1ccc(C(=O)Nc2nc3c(s2)CCc2ccccc2-3)cc1 |  | 6.49% |
| COc1ccc(-c2nc3c(c4c2C[C@H](c2ccccc2)OC4)CN(C(=O)c2ccco2)CC3)c(C)c1 |  | 4.59% |
| CC(C)(Oc1ccc(C2CC2(Cl)Cl)cc1)C(=O)O (configuration not stated) |  | 8.64% |
| C=CCNC(=O)CSc1nc2sc(C)c(C)c2c(=O)[nH]1 |  | 1.14% |

| Structure (SMILES) | Potency | activity, negative = IMPase inhibition |
| --- | --- | --- |
| C=C(C(C)=O)C(O)c1cccs1 (configuration not stated) |  | -3.84% |
| c1ccc2sc(SCCSc3nc4ccccc4s3)nc2c1 |  | -2.64% |
| COc1ccccc1C1/C(=C(/O)c2ccc(OC(C)C)cc2)C(=O)C(=O)N1c1cc(C)on1 (configuration not stated) |  | 6.7% [at 38.3 µM] |
| O=C(O)COc1ccc(-c2nccc(-c3cccs3)n2)cc1 | 10 µM (active) |  |
| CCOC(=O)c1c(NC(=O)CSc2nnc(Cc3csc(N)n3)n2C)sc(C)c1C |  | 36% [at 38.3 µM] |
| COC(=O)CCCC1=CC2=CC(=O)C(C)(OC(=O)c3cccs3)C(=O)C2=CN1CC1CC1 (configuration not stated) |  | 4.7% |
| COC1(C2=NCCN2)COc2ccccc2O1 (configuration not stated) |  | 5.3% |
| C/C=C(\C)C(=O)O[C@H]1CC(C)=C2C(=O)C=C(C)C2[C@@H]2OC(=O)[C@@](C)(OC(=O)C=C(C)C)C21 (some centres not stated) |  | -1.2% |
| CC(C)(C)OC(=O)NCCCC1=CC2=CC(=O)C(C)(OC(=O)c3ccco3)C(=O)C2=CO1 (configuration not stated) |  | 13.9% |
| CC/C=C\C/C=C\C/C=C\C/C=C\C/C=C\C/C=C\CCC(=O)NCCc1ccc(O)c(O)c1 |  | 14.2% |
| COC(=O)C1=C(C(=O)OC)[C@@H]2N(C)c3ccccc3[C@@]23C[C@@H](C(=O)OC)N(C(=O)c2ccco2)C3=N1 |  | -2.84% |
| COc1ccc(/C(O)=C2\C(=O)C(=O)N(Cc3ccco3)C2c2ccc(OC)cc2OC)cc1 (configuration not stated) |  | -20.2% [at 38.3 µM] |
| Cc1cc(NCc2ccco2)n2c(nc3ccccc32)c1C#N |  | 20.5% [at 38.3 µM] |
| Cc1nc(SCC(=O)Nc2cc(C)on2)c2c3c(sc2n1)CCCC3 | 10 µM (active) |  |
| C=C(C(C)=O)C(O)c1ccc([N+](=O)[O-])cc1 (configuration not stated) |  | 39.2% |
| C=C1O[C@@](CO)(n2cnc3c(N)ncnc32)[C@H](O)[C@@H]1O |  | -2.98% |
| CC[C@H](C)[C@@H](NC(=O)O[C@@H]1C(=O)c2cc(OC)ccc2O[C@H]1c1cccc(OC)c1)C(=O)OC |  | 18.9% |
| NCCC(=O)c1ccccc1N |  | -1.61% |
| COC(C)C(C(=O)OCC1=CCN2CC[C@H](O)[C@@H]12)C(C)C (some centres not stated) |  | 29.6% |
| Nc1c(C(=O)NCc2ccccc2)sc2nc3c(cc12)C(=O)CCC3 |  | -0.997% [at 38.3 µM] |
| O=C(COC(=O)c1cccc(Br)c1)Nc1cccc2c1C(=O)c1ccccc1C2=O | 11.2 µM (active) |  |
| O=C(O)C[C@@H]1NC(=O)[C@H](Cc2ccccc2)NC1=O |  | -10.9% |
| O=C1CCC[C@@H]2CC(N3CCCCC3)C[C@@H]3CCN1[C@H]23 (some centres not stated) |  | 16.1% |
